One compound from the supplement of paper PMC11732987, “Enantioselective OTUD7B fragment discovery through chemoproteomics screening and high-throughput optimisation” (Communications Chemistry, 2025) can be followed below.

What all share (experiment): log2 ratio of Biotin-Ahx-Ub-VS probe labelling (fragment/DMSO); higher = less target engagement (more negative = stronger competition), active = hit call of the paper (q ≤ 0.05, log2 ratio ≤ -1)
Details in all cases: compound concentration: 200 uM; treatment time: 3 h

Experiment [1] deals with T1, OTUD6B (UniProt Q8N6M0).
T1 sequence (whole entry): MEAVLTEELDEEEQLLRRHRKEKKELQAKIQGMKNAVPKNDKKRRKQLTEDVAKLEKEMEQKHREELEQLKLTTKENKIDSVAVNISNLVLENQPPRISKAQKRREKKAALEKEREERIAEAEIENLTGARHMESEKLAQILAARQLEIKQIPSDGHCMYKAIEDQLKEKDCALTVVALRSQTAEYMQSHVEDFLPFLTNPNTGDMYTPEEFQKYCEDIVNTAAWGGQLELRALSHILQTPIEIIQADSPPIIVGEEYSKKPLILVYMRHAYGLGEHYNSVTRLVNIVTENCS
The essentials:
(§1)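 The table lists average log2 ratios of fragment over vehicle, from an unpaired t-test on global-median-normalised Spectronaut label-free quantities. Proteins with ≥2 unique peptides were used. Samples were HEK293T lysate (495 µg) treated in triplicate with fragment at 200 µM or vehicle for 3 h, then with Biotin-Ahx-Ub-VS (0.5 µM final) for 1 h, with labelled DUBs NeutrAvidin-enriched and run by diaPASEF LC-MS/MS.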

Experiment [2] concerns the target T2, OTUD7B (UniProt Q6GQQ9).
T2 sequence (whole entry): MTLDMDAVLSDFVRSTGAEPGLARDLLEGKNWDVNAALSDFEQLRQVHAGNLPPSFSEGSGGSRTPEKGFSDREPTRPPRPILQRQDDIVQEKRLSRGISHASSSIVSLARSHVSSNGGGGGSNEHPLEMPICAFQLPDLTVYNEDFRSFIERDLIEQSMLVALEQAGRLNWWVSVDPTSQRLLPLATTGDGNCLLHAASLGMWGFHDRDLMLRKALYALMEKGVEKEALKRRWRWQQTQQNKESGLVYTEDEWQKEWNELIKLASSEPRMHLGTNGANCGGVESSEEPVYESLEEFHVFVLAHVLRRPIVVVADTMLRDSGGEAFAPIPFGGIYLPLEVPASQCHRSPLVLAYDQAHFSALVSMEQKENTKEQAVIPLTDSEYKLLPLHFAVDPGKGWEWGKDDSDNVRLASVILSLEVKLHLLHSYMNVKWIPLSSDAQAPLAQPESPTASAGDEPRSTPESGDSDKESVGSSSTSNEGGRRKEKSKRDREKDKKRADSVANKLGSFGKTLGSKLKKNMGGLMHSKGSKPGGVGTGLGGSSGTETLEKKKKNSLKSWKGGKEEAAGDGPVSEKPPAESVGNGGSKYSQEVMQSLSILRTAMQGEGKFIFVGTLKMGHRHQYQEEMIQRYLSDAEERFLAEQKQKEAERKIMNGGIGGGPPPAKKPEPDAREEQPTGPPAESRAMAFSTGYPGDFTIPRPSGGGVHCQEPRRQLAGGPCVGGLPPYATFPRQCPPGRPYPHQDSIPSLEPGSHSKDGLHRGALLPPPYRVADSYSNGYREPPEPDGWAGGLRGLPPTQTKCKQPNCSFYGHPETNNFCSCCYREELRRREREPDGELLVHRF
The essentials:
as §1

In experiment [3] the target is PRPF8 (UniProt Q6P2Q9). A digest of the protocol:
as §1

Experiment [4] addresses T3, PSMD7 (UniProt P51665).
T3 sequence (whole entry): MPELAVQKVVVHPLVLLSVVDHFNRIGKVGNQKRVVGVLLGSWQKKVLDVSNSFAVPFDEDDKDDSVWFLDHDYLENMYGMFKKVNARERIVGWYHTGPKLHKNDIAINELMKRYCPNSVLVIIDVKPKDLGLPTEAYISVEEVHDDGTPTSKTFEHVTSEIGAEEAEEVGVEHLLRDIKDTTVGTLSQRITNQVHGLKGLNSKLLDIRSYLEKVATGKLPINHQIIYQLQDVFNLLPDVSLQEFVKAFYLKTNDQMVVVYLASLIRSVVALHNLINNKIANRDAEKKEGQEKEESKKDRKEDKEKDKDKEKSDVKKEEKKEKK
A digest of the protocol: as §1

For experiment [5], the target named is UCHL1 (UniProt P09936). A digest of the protocol: as §1
Sequence of UCHL1 (P09936 whole entry, looked up): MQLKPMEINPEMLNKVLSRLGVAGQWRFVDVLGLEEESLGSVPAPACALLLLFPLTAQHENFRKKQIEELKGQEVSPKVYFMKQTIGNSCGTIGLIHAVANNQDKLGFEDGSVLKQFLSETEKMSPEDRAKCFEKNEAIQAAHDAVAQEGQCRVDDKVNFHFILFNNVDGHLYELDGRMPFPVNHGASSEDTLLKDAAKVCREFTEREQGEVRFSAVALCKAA
For experiment [6], the target named is T4, UCHL3 (UniProt P15374).
T4 sequence (whole entry): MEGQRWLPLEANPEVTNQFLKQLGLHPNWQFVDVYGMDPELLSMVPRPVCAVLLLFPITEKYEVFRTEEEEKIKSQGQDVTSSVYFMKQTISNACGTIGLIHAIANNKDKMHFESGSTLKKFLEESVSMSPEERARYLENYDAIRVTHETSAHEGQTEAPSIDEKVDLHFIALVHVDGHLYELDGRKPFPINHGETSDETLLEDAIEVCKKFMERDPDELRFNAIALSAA
A digest of the protocol: as §1

The target of experiment [7] is T5, UCHL5 (UniProt Q9Y5K5).
T5 sequence (whole entry): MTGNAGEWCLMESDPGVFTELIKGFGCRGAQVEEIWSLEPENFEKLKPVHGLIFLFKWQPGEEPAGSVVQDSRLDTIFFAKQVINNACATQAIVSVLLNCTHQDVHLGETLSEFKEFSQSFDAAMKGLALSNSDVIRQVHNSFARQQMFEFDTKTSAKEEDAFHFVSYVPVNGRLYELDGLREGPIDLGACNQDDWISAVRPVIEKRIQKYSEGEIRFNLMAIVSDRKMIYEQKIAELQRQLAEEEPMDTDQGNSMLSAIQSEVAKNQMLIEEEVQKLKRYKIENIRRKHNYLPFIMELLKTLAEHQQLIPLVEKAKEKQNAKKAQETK
A digest of the protocol: as §1

The target in experiment [8] is USP10 (UniProt Q14694). A digest of the protocol:
as §1

Experiment [9] addresses T6, USP15 (UniProt Q9Y4E8).
T6 sequence (whole entry): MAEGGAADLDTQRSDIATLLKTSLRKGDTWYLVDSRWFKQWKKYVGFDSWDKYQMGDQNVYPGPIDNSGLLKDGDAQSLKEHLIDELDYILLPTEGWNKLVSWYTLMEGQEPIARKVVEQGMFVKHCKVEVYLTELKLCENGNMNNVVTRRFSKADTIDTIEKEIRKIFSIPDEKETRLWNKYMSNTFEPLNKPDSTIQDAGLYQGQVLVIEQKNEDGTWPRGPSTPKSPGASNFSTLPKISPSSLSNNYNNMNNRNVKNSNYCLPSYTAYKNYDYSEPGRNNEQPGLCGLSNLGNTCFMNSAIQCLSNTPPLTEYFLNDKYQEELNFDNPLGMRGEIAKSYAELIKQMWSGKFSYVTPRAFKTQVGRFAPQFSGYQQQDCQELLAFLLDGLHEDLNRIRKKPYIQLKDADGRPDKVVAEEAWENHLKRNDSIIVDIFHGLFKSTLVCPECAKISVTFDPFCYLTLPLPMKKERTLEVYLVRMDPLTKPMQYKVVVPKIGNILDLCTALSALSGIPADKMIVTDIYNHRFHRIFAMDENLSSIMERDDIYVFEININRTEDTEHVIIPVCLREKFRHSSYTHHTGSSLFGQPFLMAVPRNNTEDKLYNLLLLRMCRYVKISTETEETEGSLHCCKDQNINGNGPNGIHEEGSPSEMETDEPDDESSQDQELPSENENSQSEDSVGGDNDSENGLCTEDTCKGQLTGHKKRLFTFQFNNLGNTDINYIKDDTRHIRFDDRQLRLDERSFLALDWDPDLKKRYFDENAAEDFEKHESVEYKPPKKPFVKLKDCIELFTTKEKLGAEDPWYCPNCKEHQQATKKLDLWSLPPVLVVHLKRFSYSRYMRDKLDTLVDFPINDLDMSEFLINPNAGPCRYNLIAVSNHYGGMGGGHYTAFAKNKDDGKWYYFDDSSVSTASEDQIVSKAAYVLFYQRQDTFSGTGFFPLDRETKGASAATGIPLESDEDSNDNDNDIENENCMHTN
The essentials: as §1

In experiment [10] the target is USP16 (UniProt Q9Y5T5). The essentials: as §1
Sequence of USP16 (Q9Y5T5 whole entry, looked up): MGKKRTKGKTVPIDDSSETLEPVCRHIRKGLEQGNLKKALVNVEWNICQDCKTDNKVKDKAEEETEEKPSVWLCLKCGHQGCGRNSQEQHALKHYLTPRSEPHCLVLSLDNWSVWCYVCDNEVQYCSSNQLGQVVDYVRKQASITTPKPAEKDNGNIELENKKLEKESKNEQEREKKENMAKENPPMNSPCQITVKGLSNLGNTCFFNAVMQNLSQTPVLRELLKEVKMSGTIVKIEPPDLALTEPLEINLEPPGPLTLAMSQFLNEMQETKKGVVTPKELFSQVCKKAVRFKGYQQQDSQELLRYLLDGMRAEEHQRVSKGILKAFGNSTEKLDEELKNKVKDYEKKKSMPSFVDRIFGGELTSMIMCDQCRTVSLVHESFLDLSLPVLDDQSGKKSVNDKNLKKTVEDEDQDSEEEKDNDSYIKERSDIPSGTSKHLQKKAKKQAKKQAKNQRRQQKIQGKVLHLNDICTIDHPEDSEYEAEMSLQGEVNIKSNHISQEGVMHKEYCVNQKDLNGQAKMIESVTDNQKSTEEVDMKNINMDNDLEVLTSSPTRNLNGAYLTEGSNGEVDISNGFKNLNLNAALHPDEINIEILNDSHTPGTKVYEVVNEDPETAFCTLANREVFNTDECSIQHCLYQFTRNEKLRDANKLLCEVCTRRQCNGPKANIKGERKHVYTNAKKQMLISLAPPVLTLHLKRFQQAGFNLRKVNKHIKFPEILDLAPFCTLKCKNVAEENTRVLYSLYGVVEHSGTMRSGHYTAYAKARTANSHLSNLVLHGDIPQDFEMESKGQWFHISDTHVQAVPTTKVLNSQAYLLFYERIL

SMILES strings stand for the structures. Values without a mark were called inactive.

Sequence of USP10 (Q14694 whole entry): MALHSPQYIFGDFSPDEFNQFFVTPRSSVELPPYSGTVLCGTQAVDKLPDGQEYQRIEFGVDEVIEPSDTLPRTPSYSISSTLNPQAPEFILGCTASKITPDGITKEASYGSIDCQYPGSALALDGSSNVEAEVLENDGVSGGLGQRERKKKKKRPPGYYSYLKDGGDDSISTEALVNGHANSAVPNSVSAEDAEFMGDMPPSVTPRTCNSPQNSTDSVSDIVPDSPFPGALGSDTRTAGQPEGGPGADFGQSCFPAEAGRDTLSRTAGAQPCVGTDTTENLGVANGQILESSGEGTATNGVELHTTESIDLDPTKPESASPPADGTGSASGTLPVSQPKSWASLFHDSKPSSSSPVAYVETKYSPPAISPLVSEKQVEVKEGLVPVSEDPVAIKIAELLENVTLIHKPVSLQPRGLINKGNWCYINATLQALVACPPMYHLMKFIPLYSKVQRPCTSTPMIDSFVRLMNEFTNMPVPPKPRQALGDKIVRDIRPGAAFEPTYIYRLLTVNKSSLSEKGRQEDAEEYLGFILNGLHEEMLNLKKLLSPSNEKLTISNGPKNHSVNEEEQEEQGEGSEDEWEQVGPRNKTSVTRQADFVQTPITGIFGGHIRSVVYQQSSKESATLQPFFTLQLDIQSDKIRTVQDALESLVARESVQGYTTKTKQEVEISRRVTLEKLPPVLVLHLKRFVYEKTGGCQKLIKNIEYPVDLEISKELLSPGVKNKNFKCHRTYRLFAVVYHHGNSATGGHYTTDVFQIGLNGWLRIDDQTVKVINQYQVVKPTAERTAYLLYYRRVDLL

With `COc1cccc(CN(C)C(=O)CCl)c1`, the “log2 ratio of Biotin-Ahx-Ub-VS probe labelling” value in [1] is -0.198; in [2] it was -0.364; in experiment [3] it was -0.0045; in [4], -0.109; in experiment [5], -1.22 (active); in experiment [6], 0.229. Besides, the “log2 ratio of Biotin-Ahx-Ub-VS probe labelling” value in experiment [7] is -0.0244; in [8] it was -0.22; in experiment [9], -0.251; in [10], 0.142.
